USP8 inh: inhibitors of human USP8 deubiquitinase | purified USP8, Ub-rhodamine cleavage fluorescence, 30 min | inhibition, % at 20 µM | 47,000 tested, 4.2% active | AID 1645853
USP7 inh: human USP7 deubiquitinase inhibition | Q93009 | purified USP7, Ub-rhodamine cleavage fluorescence | inhibition, % at 20 µM | 47,000 tested, 0.3% active
OTUD3 inh: inhibitors of human OTUD3 deubiquitinase. Q5T2D3. purified OTUD3, Ub-rhodamine fluorescence, 2 h. inhibition, % at 25 µM. 47,000 tested, 0.7% active
USP10 inh: blocks human USP10 ubiquitin-rhodamine cleavage. Q14694. 47,000 tested, 1.1% active. inhibition, % at 20 µM. purified USP10, Ub-rhodamine fluorescence, 60 min
UCHL1 inh: inhibitors of human UCHL1 deubiquitinase; P09936; purified UCHL1, Ub-rhodamine cleavage fluorescence; inhibition, % at 20 µM; 47,000 tested, 0.2% active; AID 1645859
* hit, by the source's call. In the library only some 4.9% were active in any assay of this set; here they are far more common. Cut-off read from the data, not from the text of the source: active = inhibition above about 30%; inactive = the rest.

SMILES	USP8 inh	USP7 inh	OTUD3 inh	USP10 inh	UCHL1 inh
COc1cc(C2SCC(=O)Nc3n[nH]c(C)c32)ccc1OCc1ccccc1F (stereo not drawn)	-77	-20	-5	7	1
CNC(=O)[C@@H]1CN2CCN(C(=O)COc3ccccc3)C[C@@H]2[C@H]1c1ccccc1	-8	-4	-3	0	-4
CC1=C(O)C(=O)C=C2C1=CC=C1[C@@]2(C)CC[C@@]2(C)[C@@H]3C[C@](C)(C(=O)O)CC[C@]3(C)CC[C@]12C	46*	35*	26	81*	12
CCN(CC)C(=O)c1ccc(NC(=O)CN2CCc3cc(OC)c(OC)cc3C2)cc1	40*	4	4	0	0
CC(C)C12CN3CC(C(C)C)(CN(C1)C3c1ccccn1)C2O (stereo not drawn)	47*	7	0	2	2
O=C1C2CCN(CC2)C1Cc1ccccc1C(F)(F)F (stereo not drawn)	7	2	3	-2	-2
Cn1c(=O)[nH]c2nncnc2c1=O	34*	-13	-12	9	18
O=C(NCc1ccccn1)c1cc2cccnc2n(Cc2ccccc2)c1=O	-35	-50	-50	-5	-14
CC(C)=CCOC(C)(C)[C@H]1OC2CC[C@@]3(C)C(CCC4Cc5c([nH]c6ccccc56)[C@@]43C)C23OC3[C@@H]1O (stereo partly drawn)	40*	39*	61*	76*	7
Cc1noc(C)c1CN1CC[C@H]2C[C@@H](C(=O)NC3CC3)O[C@@H]2C1	-80	2	8	0	1
O=C1CSC(c2cccc([N+](=O)[O-])c2)c2c(n(C3CCCCCC3)[nH]c2=O)N1 (stereo not drawn)	40*	1	19	10	3
O=C1c2c(O)c(Cl)cc3c2[C@@]2(Oc4cc(Cl)c(O)c5c4[C@]3(O2)[C@@H]2O[C@@H]2C5=O)[C@@H]2O[C@H]12	54*	93*	84*	69*	92*
Cc1ccc(C2SCC(=O)Nc3c2c(=O)[nH]n3C2CCCCCC2)cc1 (stereo not drawn)	73*	14	-4	15	2
O=C(c1nc(-c2ccncc2)no1)N1CCC2(CC1)OCCO2	31*	0	6	2	-4
CCOC(=O)C12CC(C)(OC(C)=O)C1c1ccccc1OC2=O (stereo not drawn)	-5	-1	-8	0	-3
CCOC(=O)C1=C(C)N[C@]2(C)C[C@H]1c1ccccc1O2	-3	-7	-9	0	-1
O=C(Nc1ccccn1)c1c(O)c2ccccc2n(Cc2ccccc2)c1=O	69*	6	0	9	1
CCOc1ccc(C2SCC(=O)Nc3c2c(=O)[nH]n3C2CCCC2)cc1 (stereo not drawn)	23	13	11	2	6
Cc1cccc(C)c1-n1nnnc1C1(N)CCC(C)CC1 (stereo not drawn)	17	3	12	0	2
CC(C)=CCCC1(C)C=Cc2c(O)c3c(c(CC=C(C)C)c2O1)OC12C(=CC4CC1C(C)(C)OC2(C/C=C(/C)C(=O)O)C4=O)C3=O (stereo not drawn)	73*	67*	69*	82*	15
Cn1ccnc1CN1C[C@H]2CCN(c3ncccn3)C[C@H]2C1	-196	-52	-202	-3	-48
C[C@@H]1C[C@@H](C)C(=O)[C@@H]([C@@H](O)CC2CC(=O)NC(=O)C2)C1	-1	1	-7	0	-2

Source: PubChem (Buhrlage Lab, Dana-Farber Cancer Institute and Novartis Institutes for BioMedical Research (Cambridge, Mass))
